Screening data as filed in PubChem BioAssay.
Hits are enriched below; roughly 11% of the tested compounds scored in any of these assays.
PI5P4K alpha inh = qHTS for Inhibitors of phosphatidylinositol 5-phosphate 4-kinase (PI5P4K) | PI5P4Kalpha enzyme, ADP-Glo luminescence, 60 min; hits give low values | hit rate 1.2% among 330,000 | AID 652105, 2013 | Phosphatidylinositol 5-phosphate 4-kinase type-2 alpha (Homo sapiens), P48426 | max response, %; active means max response of -50% or lower; inconclusive means between -30% and -50%; inactive means -30% or higher; further: value at the top dose of about 77 µM; on the % scale 0 is the no-effect control and ±100 the full control effect
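Reactions run in 0.038 M HEPES pH 7.4, 0.28 mM EGTA, 0.1% CHAPS and 5% DMSO, with PI5P4Kalpha, substrate, compound and 5 microM ATP final, one hour at room temperature. Readout is ADP-Glo luminescence.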
G9a inh = qHTS Assay for Inhibitors of Histone Lysine Methyltransferase G9a; G9a H3K9 monomethylation, AlphaScreen, 2 h; Potency, µM (series often up to 102 µM), without a hit: top-dose activity, negative = inhibition, hits mostly inhibitors; hit rate 8.8% among 350,000; further: potency means the concentration at half of the fitted maximal effect; on the % scale 0 is the no-effect control and ±100 the full control effect; nearly all actives have a fitted effect of over 75% in size
Target sequence (Q96KQ7 913-1193 limits assumed): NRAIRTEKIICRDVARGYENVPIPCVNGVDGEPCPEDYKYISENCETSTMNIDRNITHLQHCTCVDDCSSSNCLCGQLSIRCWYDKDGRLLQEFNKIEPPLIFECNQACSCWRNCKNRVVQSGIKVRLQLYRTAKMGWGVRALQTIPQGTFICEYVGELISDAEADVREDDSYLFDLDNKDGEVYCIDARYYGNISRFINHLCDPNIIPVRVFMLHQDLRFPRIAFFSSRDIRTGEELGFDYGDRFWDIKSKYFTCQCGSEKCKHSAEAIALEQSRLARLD
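Readings reflect AlphaScreen signal from monomethyl-H3K9 antibody detection. HMT at 20 nM; substrate b-H3K9 500 nM; cofactor SAM 20 uM; 2 h RT reaction; compounds tested as titrations in qHTS with 15 min preincubation.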
HP1b chromo inh = HTS for Inhibitors of HP1-beta Chromodomain Interactions with Methylated Histone Tails. AlphaScreen HP1-beta / biotin-H3K9me3 peptide binding. Potency, µM (series often up to 114 µM), for the others: at the highest dose activity change, negative = inhibition, usual class: inhibitors. hit rate 0.56% among 390,000. AID 540317, 2011; further: potency means the concentration at half of the fitted maximal effect; nearly all actives have a fitted effect of over 70% in size
Target sequence (P83916 whole entry, looked up): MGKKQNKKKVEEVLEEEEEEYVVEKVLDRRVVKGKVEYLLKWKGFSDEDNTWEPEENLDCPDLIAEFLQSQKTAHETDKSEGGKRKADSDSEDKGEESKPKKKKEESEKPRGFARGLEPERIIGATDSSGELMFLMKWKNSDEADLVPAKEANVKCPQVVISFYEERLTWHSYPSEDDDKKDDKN
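AlphaScreen: HP1-beta (50 nM) preformed 30 min with biotin-H3(1-18)K9me3 peptide (50 nM) in PBS pH 7.4, 0.01% Tween-20. Compound added for 30 min at RT, then streptavidin donor/nickel chelate acceptor beads (10 ug/mL) for 30 min.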
BAZ2B block = qHTS Assay for Inhibitors of BAZ2B; Potency, µM (top dose mostly 114 µM), for inactives: top-dose activity change, negative = inhibition, hits mostly inhibitors; AlphaScreen BAZ2B-H3K14Ac peptide displacement; Bromodomain adjacent to zinc finger domain protein 2B (Homo sapiens), Q9UIF8; hit rate 4.4% among 360,000; further: potency means the concentration at half of the fitted maximal effect; on the % scale 0 is the no-effect control and ±100 the full control effect; nearly all actives have a fitted effect of over 60% in size
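AlphaScreen displacement: compounds (up to 110uM) incubated 30 min at room temperature with a preformed 50 nM BAZ2B/50 nM biotinylated H3K14Ac peptide complex in PBS pH 7.4 with Tween-20. Donor and acceptor beads at 10 ug/mL final added, 20 min light-protected before reading.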
L3MBTL1 inh = qHTS Assay for the Inhibitors of L3MBTL1; Lethal(3)malignant brain tumor-like protein 1 (Homo sapiens), Q9Y468; AlphaScreen L3MBTL1–H3K9me1 peptide binding; Potency, µM (series often up to 57.1 µM), for the others: top-dose activity, negative = inhibition, actives largely listed as inhibitors; hit rate 0.66% among 230,000; AID 485360, 2010; further: potency means the concentration at half of the fitted maximal effect; on the % scale 0 is the no-effect control and ±100 the full control effect; nearly all actives have a fitted effect of over 60% in size
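AlphaScreen proximity signal between nickel-chelate acceptor and streptavidin donor beads (final 10 ug/mL) reports binding of 50 nM L3MBTL1 to 75 nM biotin-H3 K9me1 peptide; complex incubated with compounds 30 min at room temperature; cefsulodin titration as control.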
JMJD2A Tudor = qHTS Assay for Inhibitors of JMJD2A-Tudor Domain; AlphaScreen JMJD2A-Tudor / H3K4me3 peptide binding; Potency, µM (highest dose often 114 µM), inactives show at the highest dose activity change, negative = inhibition, actives largely listed as inhibitors; hit rate 4.4% among 390,000; AID 504339, 2011; further: potency means the concentration at half of the fitted maximal effect; on the % scale 0 is the no-effect control and ±100 the full control effect; nearly all actives have a fitted effect of over 50% in size
* hit, by the source's call; u = inconclusive; x = no result given; [ ] = another dose, or the depositor's remark. Unless noted, the call rests on the fitted dose curve; in most records, active means well fitted inhibition curve with a large enough effect; inconclusive means small, poorly fitted or top-dose-only effect; inactive means no such curve, though single readings can be large or run the other way.

SMILES | PI5P4K alpha inh | G9a inh | HP1b chromo inh | BAZ2B block | L3MBTL1 inh | JMJD2A Tudor
CC1=NOC(=O)/C1=C\c1ccc(-c2ccc(Br)cc2)o1 | u | 5µM* | -23% | 11µM* | x | u
Brc1ccccc1OCCCCN1CCCCC1 | 2 | 25% | 21% | 4% | 0% | -10%
CCn1c(=O)n(CC)c2cc(N3CCCC3)c(NC(=O)c3ccccc3F)cc21 | -1 | 40µM* | u | u | x | 56µM*
Cc1ccccc1N/N=C/c1sc(=O)n(Cc2cccc(C(=O)O)c2)c1Cl | u | -136%[59 µM] | -22% | 45µM* | x | 10µM*
Cn1cc(S(=O)(=O)N2CCCCCC2)cc1C(=O)NCc1ccccc1Cl | x | -5%[59 µM] | 25%[57 µM] | -13% | x | -10%
CC(C)c1ccc(NC(=O)CSc2nc3ccccc3nc2Cc2ccccc2)cc1 | x | 11%[59 µM] | 14%[57 µM] | 6% | x | -17%
Cn1c(=O)c2ncn(CC(=O)NCCOCc3ccccc3Cl)c2n(C)c1=O | 1 | -7% | 19% | 4% | 2% | -20%
COc1ccc(S(=O)(=O)NCCOc2cccc3cccnc23)cc1OC | -2 | 9% | 28% | -15% | 1% | -7%
O=C1C(Nc2ccccc2)=C/C(=N/S(=O)(=O)c2cccs2)c2ccccc21 | -4 | 8.9µM* | 11µM* | 2.8µM* | 6.3µM* | 4µM*
Cc1ccc(Cl)cc1NS(=O)(=O)c1cc2c(cc1F)NC(=O)CC2 | x | x | x | x | x | -7%
O=C(NCCc1ccccc1)c1cnc2n(c1=O)CCS2 | -4 | -43% | 6% | x | x | -12%
CCOC(=O)c1c2c([nH]c(=S)c1C#N)CCCC2 | u | x | -15% | u | -10% | 8.9µM*
Cc1cc2c(s1)c1cnn(Cc3ccc(F)c(F)c3)c(=O)c1n2C | x | x | x | x | x | -12%
CCN(CC)CCOc1c(Br)ccc2c1sc1nc3n(c(=O)c12)CCC3 | 1 | 50µM* | 23% | -9% | 0% | -16%
CC(C)(C)OC(=O)N1CCN(C(=O)c2[nH]cnc2C(=O)NCc2ccccc2)CC1 | -4 | 12%[0.501 µM] | 23% | 4% | -4% | -11%
CCN(CC)C(=O)CSC1=C(C#N)C(c2cccs2)C=C(C)N1 (stereo unspecified) | -16 | 10µM* | 17% | 16% | 11% | 56µM*
CC[C@H](C)[C@@H]1NC(=O)c2cc([N+](=O)[O-])cc(I)c2SC[C@@H](C(N)=O)NC(=O)[C@H](CCCCN)NC1=O | -21 | 8.9µM* | 1% | 71µM* | 7% | u
CC(C)(C)OC(=O)Cc1nnc(C(C(=O)OCc2ccccc2)c2ccccc2)s1 (stereo unspecified) | x | x | x | x | x | -8%
CCOCCCNC(=O)C(NC(=O)C1CCC(C)CC1)C(C)C (stereo unspecified) | x | -4%[59 µM] | 27% | 5% | x | -11%
Cc1c(C(c2ccc(N(C)C)cc2)c2c(C)n(C)n(-c3ccccc3)c2=O)c(=O)n(-c2ccccc2)n1C | -17 | 50µM* | u | u | x | -27%
Cc1ccc(S(=O)(=O)N2C(=O)C(c3ccccc3)SC2=Nc2ccccc2)cc1 (stereo unspecified) | -23 | 7.9µM* | u | 3% | x | -10%
CCN(c1ccccc1)c1ncnc2c1cnn2-c1ccc(C)cc1C | x | -7%[59 µM] | 45% | 13% | x | -5%
